Results published in the supplement of paper PMC13380429.
Values without a mark were called inactive.

Test system: Vero E6 infected with SARS-CoV-2
Test: SARS-CoV-2 infection rate relative to infected DMSO; higher = more infection, active = 60 or less
Conditions: 24 h

Row | Structure (SMILES) | SARS-CoV-2 infection rate [%]
1 | COc1ccccc1C(=O)Nc1cccc(NC(=O)c2cccc(C)c2)c1 (10 µM) | 96.5
2 | CNC(=O)[C@H]1O[C@@H](n2cnc3c(NCc4cccc(I)c4)nc(Cl)nc32)[C@H](O)[C@@H]1O (10 µM) | 107
3 | C[C@]12CCC(=O)C=C1C=C[C@@H]1[C@@H]2CC[C@@]2(C)[C@H]1CC[C@@]2(O)CCC(=O)O [potassium-canrenoate] (10 µM) | 114
4 | CC1(C)C(/C=C/C=C/C=C/C=C2\N(CCCCS(=O)(=O)O)c3ccc4ccccc4c3C2(C)C)=[N+](CCCCS(=O)(=O)[O-])c2ccc3ccccc3c21 [indocyanine-green] (10 µM) | 109
5 | CC(CNC1CCCCC1)OC(=O)c1ccccc1 (centres undefined) [hexylcaine] (10 µM) | 112
6 | COc1cc2c(Oc3ccc(NC(=O)C4(C(=O)Nc5ccc(F)cc5)CC4)cc3F)ccnc2cc1OCCCN1CCOCC1 [foretinib] (10 µM) | 106
7 | O=c1c(-c2ccccc2)c1-c1ccccc1 [diphencyprone] (10 µM) | 100
8 | CN1C2CCC1CC(OC(c1ccccc1)c1ccc(Cl)cc1)C2 (centres undefined) (0.833333 µM) | 98.5
9 | CCCC[C@H](NC(=O)[C@@H]1[C@@H]2[C@H](CN1C(=O)[C@@H](NC(=O)NC1(CS(=O)(=O)C(C)(C)C)CCCCC1)C(C)(C)C)C2(C)C)C(=O)C(=O)NC1CC1 [narlaprevir] (10 µM) | 111
